Test systems include SR leukemia; RPMI-8226 leukemia; OVCAR-8 ovarian; OVCAR-5 ovarian; OVCAR-4 ovarian; SK-OV-3 ovarian; IGROV1 ovarian; OVCAR-3 ovarian; HS 578T breast; NCI/ADR-RES ovarian.
What all share (test): NCI-60 one-dose screen, 48 h (100 = growth as untreated, 0 = no growth, -100 = all killed)
What all share (conditions): 10 µM unless noted

This is part of a sample that, as a whole, favours compounds with a hit. Of some 83,000 tested, about 20% had one in any assay.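 Compound tested at a single concentration for 48 hours in 96-well plates; a percent growth value below 10 was scored as active.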 Values without a mark were called inactive. Active and inactive are the calls of the source.

Consider `CC(C)c1ccc2occ(C=C3C(=O)NC(=O)NC3=O)c(=O)c2c1`, for which the growth is 73.1% in the test on SR leukemia; 74.8% in the test on RPMI-8226 leukemia; 80.1% in the test with OVCAR-8 ovarian; 123% with OVCAR-5 ovarian; 89.1% in the test with OVCAR-4 ovarian; 109% in the test with SK-OV-3 ovarian. Further, the growth was 120% with IGROV1 ovarian, 95.6% in the test with OVCAR-3 ovarian, 111% with HS 578T breast and 90.1% in the test on NCI/ADR-RES ovarian.

Turning to `O=C([O][Sn]([O]C(=O)c1ccccn1)([c]1ccccc1)[c]1ccccc1)c1ccccn1`, the growth in the test on SR leukemia was 47.6%; in the test with RPMI-8226 leukemia, 26%; in the test on OVCAR-8 ovarian, 93.6%; with OVCAR-5 ovarian, 94.9%; in the test on OVCAR-4 ovarian, 81.3%; in the test with SK-OV-3 ovarian, 99.7%. Further, the growth was 74.1% with IGROV1 ovarian, 71.4% in the test on OVCAR-3 ovarian, 88.5% in the test with HS 578T breast and 95.1% with NCI/ADR-RES ovarian.

For the compound `C=C[C@@H]1C[C@H](O)Cc2c(C)cc(C)cc2N1`, the growth in the test on SR leukemia was 82.8%; with RPMI-8226 leukemia, 84.7%; in the test with OVCAR-8 ovarian, 98.5%; in the test on OVCAR-5 ovarian, 89.3%; with OVCAR-4 ovarian, 108%; in the test on SK-OV-3 ovarian, 106%. The growth is 109% in the test on IGROV1 ovarian, 112% in the test with OVCAR-3 ovarian, 99.9% in the test on HS 578T breast and 97.1% in the test on NCI/ADR-RES ovarian.

`Cc1nc2cncc(C#Cc3cncc(C(=O)Nc4ccc(CN5CCN(C)CC5)c(C(F)(F)F)c4)c3)c2nc1C`: the growth in the test with SR leukemia is 19.7%; in the test on RPMI-8226 leukemia it was 8.79% (active); in the test on OVCAR-8 ovarian, 24.6%; in the test with OVCAR-5 ovarian, 10.5%; with OVCAR-4 ovarian it was 13.7%; in the test with SK-OV-3 ovarian, -26.8% (active). For the same compound, the growth in the test with IGROV1 ovarian was -5.34% (active); in the test on OVCAR-3 ovarian, 25.9%; in the test on HS 578T breast it was -9.83% (active); in the test on NCI/ADR-RES ovarian it was 18.5%.

With `CNc1ccc(Br)c2c1C(=O)c1ccccc1C2=O`, the growth in the test with SR leukemia is 101%; with RPMI-8226 leukemia, 87.8%; with OVCAR-8 ovarian it was 105%; in the test on OVCAR-5 ovarian it was 111%; in the test with OVCAR-4 ovarian it was 100%; with SK-OV-3 ovarian it was 112%. Moreover, the growth was 99.1% in the test on IGROV1 ovarian, 121% in the test on OVCAR-3 ovarian, 107% with HS 578T breast and 103% in the test with NCI/ADR-RES ovarian.

With `O=c1cc(Cc2ccc([N+](=O)[O-])cc2)[nH]c(=O)[nH]1`, the growth was 91.9% with SR leukemia; 91.6% with RPMI-8226 leukemia; 103% with OVCAR-8 ovarian; 98.2% with OVCAR-5 ovarian; 108% with OVCAR-4 ovarian; 99.1% with SK-OV-3 ovarian. Moreover, the growth in the test with IGROV1 ovarian is 117%; with OVCAR-3 ovarian, 126%; with HS 578T breast, 100%; in the test with NCI/ADR-RES ovarian, 109%.

`CCO/C=N/C1=C(C#N)C(c2ccc(Cl)cc2)c2c(c3ccccc3n(C)c2=O)O1` (stereo not given): the growth with SR leukemia is 22.7%; in the test on RPMI-8226 leukemia, 88.1%; in the test on OVCAR-8 ovarian, 86.3%; in the test on OVCAR-5 ovarian it was 85.1%; with OVCAR-4 ovarian it was 68.6%; with SK-OV-3 ovarian, 81.8%. The growth in the test on IGROV1 ovarian is 59.1%; in the test with OVCAR-3 ovarian, 64.3%; in the test with HS 578T breast, 65.5%; in the test with NCI/ADR-RES ovarian, 57.3%.

On to `O=c1[nH]c(Nc2ccc(S(=O)(=O)O)cc2)nc2nc(Nc3ccc(NC(=S)Nc4ccccc4)cc3)nc(-c3ccc(O)cc3O)c12`, for which the growth with SR leukemia was 61.7%; in the test with RPMI-8226 leukemia it was 82.6%; in the test on OVCAR-8 ovarian, 55.5%; in the test on OVCAR-5 ovarian, 116%; in the test on OVCAR-4 ovarian, 107%; in the test on SK-OV-3 ovarian, 114%. For the same compound, the growth was 61.7% with IGROV1 ovarian, 119% in the test on OVCAR-3 ovarian, 102% with HS 578T breast and 109% in the test with NCI/ADR-RES ovarian.

With `CCCCCCCCCCCCNC(=O)[C@H]1CSC(c2ccsc2)N1` (stereo not given in full), the growth in the test on SR leukemia is -44% (active); in the test with RPMI-8226 leukemia, 34.3%; in the test on OVCAR-8 ovarian, -49.4% (active); in the test with OVCAR-5 ovarian, -83.2% (active); with OVCAR-4 ovarian, -84.6% (active); in the test on SK-OV-3 ovarian it was -93.8% (active). Further, the growth was -66.7% (active) in the test on IGROV1 ovarian, -86.8% (active) in the test with OVCAR-3 ovarian, -56.5% (active) with HS 578T breast and -61.5% (active) with NCI/ADR-RES ovarian.

Turning to `COc1cc(/C=C/C(=O)c2ccc(Nc3ncnc4cc(OC)c(OC)cc34)cc2)cc(OC)c1`, the growth was 30.6% in the test with SR leukemia; -2.38% (active) in the test with RPMI-8226 leukemia; 95.3% with OVCAR-8 ovarian; 112% in the test on OVCAR-5 ovarian; 107% with OVCAR-4 ovarian; 116% in the test on SK-OV-3 ovarian. For the same compound, the growth with IGROV1 ovarian is 99.5%; with OVCAR-3 ovarian, 104%; with HS 578T breast, 97.3%; in the test with NCI/ADR-RES ovarian, 97.3%.

With `COC(=O)c1cccc2c1N(C)c1c(cccc1C(=O)OC)CC2`, the growth in the test with SR leukemia was 114%; in the test on RPMI-8226 leukemia, 90.5%; in the test with OVCAR-8 ovarian, 113%; in the test with OVCAR-5 ovarian it was 98.7%; with OVCAR-4 ovarian, 112%; with SK-OV-3 ovarian it was 110%. In addition, the growth was 108% with IGROV1 ovarian, 102% with OVCAR-3 ovarian, 89.7% in the test on HS 578T breast and 95.6% in the test on NCI/ADR-RES ovarian.

Turning to `O=C(NNC(=S)Nc1ccccc1)c1cc2ccc1CCc1ccc(cc1)CC2`, the growth with SR leukemia was 78.4%; in the test with RPMI-8226 leukemia, 46.4%; in the test with OVCAR-8 ovarian, 68.2%; with OVCAR-5 ovarian it was 92.2%; in the test on OVCAR-4 ovarian, 47.8%; in the test with SK-OV-3 ovarian, 113%. Besides, the growth in the test on IGROV1 ovarian was 64.1%; in the test with OVCAR-3 ovarian, 55.5%; in the test with HS 578T breast it was 97.2%; with NCI/ADR-RES ovarian it was 67.2%.

Turning to `Cc1csc(NC(c2ccccc2)c2c(C)nc3ccccn23)n1` (stereo not given), the growth was 94.9% in the test on SR leukemia; 79.2% in the test on RPMI-8226 leukemia; 102% in the test with OVCAR-8 ovarian; 101% in the test on OVCAR-5 ovarian; 104% in the test on OVCAR-4 ovarian; 97.3% in the test with SK-OV-3 ovarian. The growth in the test on IGROV1 ovarian is 108%; with OVCAR-3 ovarian it was 110%; with HS 578T breast, 95.5%; with NCI/ADR-RES ovarian, 99%.

With `C=C[C@@H]1C[C@@H]2Cc3cc(Cl)ccc3N1O2`, the growth is 92.4% with SR leukemia; 84.9% in the test on RPMI-8226 leukemia; 99.4% with OVCAR-8 ovarian; 97.8% in the test with OVCAR-5 ovarian; 102% with OVCAR-4 ovarian; 101% with SK-OV-3 ovarian. Moreover, the growth in the test on IGROV1 ovarian was 112%; in the test on OVCAR-3 ovarian, 109%; in the test with HS 578T breast it was 97.1%; with NCI/ADR-RES ovarian, 101%.

Source of the values: PubChem BioAssay (NCI).
